Test results as given in publication PMC5540273 (PLoS ONE, 2017).

Tests used:
Settings in all cases: concentration: 1 μM, replicates: in singlicate; n = 1
PIM1 = system: PIM1
PIM2 = system: PIM2
PIM3 = system: PIM3
PIP5K1A = system: PIP5K1A
PIP5K1C = system: PIP5K1C
PIP5K2B = system: PIP5K2B
PIP5K2C = system: T1, PIP5K2C
T1 construct: gene PIP4K2C

PKAC-alpha = system: T2, PKAC-alpha
T2 construct: gene PRKACA

PKAC-beta = system: T3, PKAC-beta
T3 construct: gene PRKACB

PKMYT1 = system: PKMYT1
PKN1 = system: PKN1
PKN2 = system: PKN2
PLK1 = system: PLK1
PLK2 = system: PLK2
PLK3 = system: PLK3
PLK4 = system: PLK4
PRKCD = system: PRKCD
PRKCE = system: PRKCE
PRKCH = system: PRKCH
PRKCI = system: PRKCI
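Also: KINOMEscan kinase panel screen.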

Structure (SMILES)	%Inh (PIM1) [%]	%Inh (PIM2) [%]	%Inh (PIM3) [%]	%Inh (PIP5K1A) [%]	%Inh (PIP5K1C) [%]	%Inh (PIP5K2B) [%]	%Inh (PIP5K2C) [%]	%Inh (PKAC-alpha) [%]	%Inh (PKAC-beta) [%]	%Inh (PKMYT1) [%]	%Inh (PKN1) [%]	%Inh (PKN2) [%]	%Inh (PLK1) [%]	%Inh (PLK2) [%]	%Inh (PLK3) [%]	%Inh (PLK4) [%]	%Inh (PRKCD) [%]	%Inh (PRKCE) [%]	%Inh (PRKCH) [%]	%Inh (PRKCI) [%]
O=C(Nc1ccccc1)Nc1cccc(Oc2ccc3nccn3n2)c1	0	2	0	9	49	15	48	48	70	0	0	0	33	0	0	0	16	0	0	21
Cl.O=C(Nc1cccc(-c2nn3ncccc3c2-c2ccnc(Nc3cccnc3)n2)c1)c1c(F)cccc1F [GSK312879]	11	0	0	2	11	4	0	14	19	20	45	0	0	0	0	0	0	5	16	0
CN1C(=O)C(Nc2ccc(Cl)c(C(=O)O)c2)=C(c2ccc(Cl)cc2)C1=O [SB-404290]	0	0	0	11	0	0	0	0	4	0	91.6	31	18	24	18	0	0	35	0	0
O=C(Nc1ccc2c(c1)OCO2)NC1CCN(c2ccnc(Nc3ccc(F)cc3)n2)C1 (centres unmarked) [GSK1379724]	0	0	0	34	32	13	23	0	0	15	4	0	0	0	0	0	0	7	0	0
CCn1c(-c2ccccn2)nc2cnccc21 [SB-736398]	0	0	0	6	34	7	32	92.9	6	0	0	11	0	0	0	0	0	10	0	30
COc1ccc(Nc2nccc(NCCNC(=O)Nc3ccccc3F)n2)cc1 [GSK1379901]	0	0	0	35	33	14	56	0	0	4	16	0	0	0	0	0	0	19	19	23
Cc1ccccc1-n1cnc2c(N)ncnc21 [SKF-97510]	0	0	2	0	0	0	0	10	0	0	0	0	0	0	0	0	0	0	0	0
